Measured values reported in ChEMBL document CHEMBL1961873, “Compounds: GSK PKIS; Assays: Nanosyn kinase panel” (2012).

What was measured:
[1] = test system: Epidermal growth factor receptor (Homo sapiens), P00533 [T790M]; details: at 1 µM
[2] = test system: Epidermal growth factor receptor (Homo sapiens), P00533 [L858R,T790M]; details: at 0.1 µM
[3] = test system: Epidermal growth factor receptor (Homo sapiens), P00533 [L858R,T790M]; details: at 1 µM
[4] = target: Ephrin type-A receptor 2 (Homo sapiens) (UniProt P29317); details: at 0.1 µM
[5] = target: Ephrin type-A receptor 2 (Homo sapiens) (UniProt P29317); details: at 1 µM
[6] = target: T1, Ephrin type-A receptor 3 (Homo sapiens) (UniProt P29320); details: at 0.1 µM
T1 sequence (whole entry): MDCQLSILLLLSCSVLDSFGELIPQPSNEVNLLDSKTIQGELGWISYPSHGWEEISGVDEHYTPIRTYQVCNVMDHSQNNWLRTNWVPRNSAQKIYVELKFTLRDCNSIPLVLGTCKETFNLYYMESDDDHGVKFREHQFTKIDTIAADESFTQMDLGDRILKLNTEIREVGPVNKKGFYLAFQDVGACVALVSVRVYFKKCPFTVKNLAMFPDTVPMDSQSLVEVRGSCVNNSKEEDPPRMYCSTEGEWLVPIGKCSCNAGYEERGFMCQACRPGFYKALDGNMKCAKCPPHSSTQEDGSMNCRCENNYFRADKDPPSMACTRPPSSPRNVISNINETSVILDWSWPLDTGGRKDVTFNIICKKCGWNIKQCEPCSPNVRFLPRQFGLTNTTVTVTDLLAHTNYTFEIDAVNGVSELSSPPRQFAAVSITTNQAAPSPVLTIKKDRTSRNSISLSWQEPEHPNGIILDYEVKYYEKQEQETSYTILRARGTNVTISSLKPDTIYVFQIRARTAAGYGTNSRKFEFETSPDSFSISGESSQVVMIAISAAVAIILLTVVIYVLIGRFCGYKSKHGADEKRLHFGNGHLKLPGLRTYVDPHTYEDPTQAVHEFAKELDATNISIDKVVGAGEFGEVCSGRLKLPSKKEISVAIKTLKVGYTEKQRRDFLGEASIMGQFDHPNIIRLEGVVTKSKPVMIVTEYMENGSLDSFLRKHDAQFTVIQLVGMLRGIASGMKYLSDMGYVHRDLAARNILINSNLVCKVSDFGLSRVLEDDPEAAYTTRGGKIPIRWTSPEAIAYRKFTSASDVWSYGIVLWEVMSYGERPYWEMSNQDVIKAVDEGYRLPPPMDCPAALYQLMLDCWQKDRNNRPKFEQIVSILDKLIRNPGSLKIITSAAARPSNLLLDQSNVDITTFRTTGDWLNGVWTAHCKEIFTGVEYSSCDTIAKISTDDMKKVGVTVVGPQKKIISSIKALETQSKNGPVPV

[7] = target: T1, Ephrin type-A receptor 3 (Homo sapiens); details: at 1 µM
[8] = target: Ephrin type-A receptor 4 (Homo sapiens) (UniProt P54764); details: at 0.1 µM
Chain of Ephrin type-A receptor 4 (Homo sapiens) (P54764 whole entry): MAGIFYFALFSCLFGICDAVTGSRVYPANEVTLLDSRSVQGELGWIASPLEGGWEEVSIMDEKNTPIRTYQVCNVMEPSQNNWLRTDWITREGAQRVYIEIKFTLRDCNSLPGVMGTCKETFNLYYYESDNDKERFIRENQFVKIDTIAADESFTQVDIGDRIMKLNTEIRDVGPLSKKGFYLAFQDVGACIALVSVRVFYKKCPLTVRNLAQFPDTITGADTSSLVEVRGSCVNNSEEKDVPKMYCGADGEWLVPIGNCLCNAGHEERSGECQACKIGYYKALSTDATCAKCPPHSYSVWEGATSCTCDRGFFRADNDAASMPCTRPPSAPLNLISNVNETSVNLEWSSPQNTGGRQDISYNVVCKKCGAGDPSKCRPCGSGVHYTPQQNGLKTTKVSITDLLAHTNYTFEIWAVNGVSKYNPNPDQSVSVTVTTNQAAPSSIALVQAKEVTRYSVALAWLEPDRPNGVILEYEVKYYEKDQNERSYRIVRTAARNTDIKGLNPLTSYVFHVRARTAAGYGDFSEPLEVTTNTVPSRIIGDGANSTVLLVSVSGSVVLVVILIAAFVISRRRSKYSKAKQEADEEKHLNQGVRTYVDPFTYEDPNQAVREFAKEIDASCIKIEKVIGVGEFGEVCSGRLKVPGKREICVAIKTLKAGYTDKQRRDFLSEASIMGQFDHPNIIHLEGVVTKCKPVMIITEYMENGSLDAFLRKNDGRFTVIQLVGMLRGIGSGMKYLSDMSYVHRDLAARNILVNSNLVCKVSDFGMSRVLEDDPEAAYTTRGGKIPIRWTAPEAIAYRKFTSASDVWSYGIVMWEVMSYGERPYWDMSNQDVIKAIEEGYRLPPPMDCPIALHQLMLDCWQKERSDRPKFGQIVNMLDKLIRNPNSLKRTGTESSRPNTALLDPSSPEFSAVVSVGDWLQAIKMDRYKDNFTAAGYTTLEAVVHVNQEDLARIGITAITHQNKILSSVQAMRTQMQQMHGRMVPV

[9] = target: Ephrin type-A receptor 4 (Homo sapiens) (UniProt P54764); details: at 1 µM
[10] = target: T2, Ephrin type-B receptor 2 (Homo sapiens) (UniProt P29323); details: at 0.1 µM
T2 sequence (whole entry): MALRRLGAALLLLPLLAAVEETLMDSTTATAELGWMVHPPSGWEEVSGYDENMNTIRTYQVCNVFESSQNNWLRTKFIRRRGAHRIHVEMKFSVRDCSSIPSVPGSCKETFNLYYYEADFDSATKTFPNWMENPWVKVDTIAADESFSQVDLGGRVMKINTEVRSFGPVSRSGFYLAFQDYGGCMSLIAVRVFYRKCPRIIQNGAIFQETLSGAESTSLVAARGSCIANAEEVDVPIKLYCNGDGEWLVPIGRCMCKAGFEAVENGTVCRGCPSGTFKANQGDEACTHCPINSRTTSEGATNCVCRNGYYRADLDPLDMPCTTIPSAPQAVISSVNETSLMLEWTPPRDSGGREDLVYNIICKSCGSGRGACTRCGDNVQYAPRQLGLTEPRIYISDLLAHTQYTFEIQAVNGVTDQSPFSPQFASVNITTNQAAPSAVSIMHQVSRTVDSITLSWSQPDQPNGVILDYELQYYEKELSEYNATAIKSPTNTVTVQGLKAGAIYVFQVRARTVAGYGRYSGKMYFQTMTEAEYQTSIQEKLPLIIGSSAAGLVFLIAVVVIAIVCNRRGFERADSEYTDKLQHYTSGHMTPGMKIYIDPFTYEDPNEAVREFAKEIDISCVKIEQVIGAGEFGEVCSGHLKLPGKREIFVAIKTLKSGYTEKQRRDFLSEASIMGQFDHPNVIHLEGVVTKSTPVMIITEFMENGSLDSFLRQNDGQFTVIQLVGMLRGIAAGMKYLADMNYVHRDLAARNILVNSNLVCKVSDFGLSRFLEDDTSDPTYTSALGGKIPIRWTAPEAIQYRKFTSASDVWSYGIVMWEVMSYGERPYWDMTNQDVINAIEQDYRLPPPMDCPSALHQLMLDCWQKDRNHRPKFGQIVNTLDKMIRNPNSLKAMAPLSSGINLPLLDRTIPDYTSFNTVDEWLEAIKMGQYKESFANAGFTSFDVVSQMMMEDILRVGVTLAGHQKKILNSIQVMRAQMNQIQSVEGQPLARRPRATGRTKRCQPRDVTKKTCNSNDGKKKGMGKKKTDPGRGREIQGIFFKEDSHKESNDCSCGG

[11] = target: T2, Ephrin type-B receptor 2 (Homo sapiens); details: at 1 µM
[12] = target: T3, Ephrin type-B receptor 3 (Homo sapiens) (UniProt P54753); details: at 0.1 µM
T3 sequence (whole entry): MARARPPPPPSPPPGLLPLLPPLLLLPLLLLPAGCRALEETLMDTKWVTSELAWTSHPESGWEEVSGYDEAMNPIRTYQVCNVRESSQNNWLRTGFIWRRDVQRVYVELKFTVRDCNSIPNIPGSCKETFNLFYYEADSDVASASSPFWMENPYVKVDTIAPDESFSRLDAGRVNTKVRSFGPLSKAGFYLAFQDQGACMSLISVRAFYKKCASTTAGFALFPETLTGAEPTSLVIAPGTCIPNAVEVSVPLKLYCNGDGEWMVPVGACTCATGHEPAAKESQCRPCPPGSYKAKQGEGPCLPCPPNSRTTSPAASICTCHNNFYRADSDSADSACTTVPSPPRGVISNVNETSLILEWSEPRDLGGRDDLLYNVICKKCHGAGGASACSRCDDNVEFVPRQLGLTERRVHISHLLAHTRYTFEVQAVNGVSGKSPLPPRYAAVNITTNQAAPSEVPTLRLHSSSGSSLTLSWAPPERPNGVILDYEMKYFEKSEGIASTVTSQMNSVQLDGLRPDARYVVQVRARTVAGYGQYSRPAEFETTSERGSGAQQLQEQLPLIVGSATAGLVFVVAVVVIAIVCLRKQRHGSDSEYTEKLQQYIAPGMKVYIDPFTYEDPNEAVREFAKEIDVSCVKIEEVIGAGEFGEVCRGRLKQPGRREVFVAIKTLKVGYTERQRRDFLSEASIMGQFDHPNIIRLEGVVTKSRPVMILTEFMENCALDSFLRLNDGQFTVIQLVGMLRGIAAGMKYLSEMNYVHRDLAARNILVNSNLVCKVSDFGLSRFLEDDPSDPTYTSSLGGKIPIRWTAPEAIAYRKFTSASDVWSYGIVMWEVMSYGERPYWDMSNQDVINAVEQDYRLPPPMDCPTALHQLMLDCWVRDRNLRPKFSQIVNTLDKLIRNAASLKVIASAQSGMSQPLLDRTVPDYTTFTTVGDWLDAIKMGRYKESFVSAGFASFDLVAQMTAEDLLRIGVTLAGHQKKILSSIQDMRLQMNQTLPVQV

[13] = target: T3, Ephrin type-B receptor 3 (Homo sapiens); details: at 1 µM
[14] = target: T4, Ephrin type-B receptor 4 (Homo sapiens) (UniProt P54760); details: at 0.1 µM
T4 sequence (whole entry): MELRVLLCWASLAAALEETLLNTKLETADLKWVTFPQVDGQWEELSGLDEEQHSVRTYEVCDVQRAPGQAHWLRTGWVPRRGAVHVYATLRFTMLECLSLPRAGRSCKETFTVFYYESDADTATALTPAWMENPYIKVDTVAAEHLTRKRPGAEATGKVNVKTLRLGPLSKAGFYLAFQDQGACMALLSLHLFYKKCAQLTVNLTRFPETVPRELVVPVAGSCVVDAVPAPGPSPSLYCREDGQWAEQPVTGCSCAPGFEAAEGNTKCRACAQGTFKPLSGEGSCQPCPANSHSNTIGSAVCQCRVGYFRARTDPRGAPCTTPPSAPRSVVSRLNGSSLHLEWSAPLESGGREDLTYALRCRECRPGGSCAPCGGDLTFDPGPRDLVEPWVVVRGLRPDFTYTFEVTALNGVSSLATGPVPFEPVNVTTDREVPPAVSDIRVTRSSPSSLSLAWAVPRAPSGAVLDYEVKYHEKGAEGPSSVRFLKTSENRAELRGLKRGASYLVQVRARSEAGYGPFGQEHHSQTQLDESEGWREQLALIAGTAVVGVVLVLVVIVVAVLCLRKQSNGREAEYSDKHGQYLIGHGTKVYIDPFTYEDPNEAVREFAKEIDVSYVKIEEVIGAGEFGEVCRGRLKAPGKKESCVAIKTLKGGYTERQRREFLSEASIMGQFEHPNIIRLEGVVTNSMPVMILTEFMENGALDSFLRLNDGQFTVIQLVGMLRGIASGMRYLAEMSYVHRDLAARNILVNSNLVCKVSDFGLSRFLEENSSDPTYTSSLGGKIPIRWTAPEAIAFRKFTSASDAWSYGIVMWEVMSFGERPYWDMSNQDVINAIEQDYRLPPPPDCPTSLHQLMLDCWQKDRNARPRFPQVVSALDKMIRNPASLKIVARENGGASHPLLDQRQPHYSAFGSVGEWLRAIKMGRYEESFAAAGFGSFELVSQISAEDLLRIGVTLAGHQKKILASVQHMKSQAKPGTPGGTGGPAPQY

[15] = target: T4, Ephrin type-B receptor 4 (Homo sapiens); details: at 1 µM
[16] = target: Receptor tyrosine-protein kinase erbB-2 (Homo sapiens) (UniProt P04626); details: at 0.1 µM
[17] = target: Receptor tyrosine-protein kinase erbB-2 (Homo sapiens) (UniProt P04626); details: at 1 µM
[18] = target: Receptor tyrosine-protein kinase erbB-4 (Homo sapiens) (UniProt Q15303); details: at 0.1 µM
Chain of Receptor tyrosine-protein kinase erbB-4 (Homo sapiens) (Q15303 whole entry): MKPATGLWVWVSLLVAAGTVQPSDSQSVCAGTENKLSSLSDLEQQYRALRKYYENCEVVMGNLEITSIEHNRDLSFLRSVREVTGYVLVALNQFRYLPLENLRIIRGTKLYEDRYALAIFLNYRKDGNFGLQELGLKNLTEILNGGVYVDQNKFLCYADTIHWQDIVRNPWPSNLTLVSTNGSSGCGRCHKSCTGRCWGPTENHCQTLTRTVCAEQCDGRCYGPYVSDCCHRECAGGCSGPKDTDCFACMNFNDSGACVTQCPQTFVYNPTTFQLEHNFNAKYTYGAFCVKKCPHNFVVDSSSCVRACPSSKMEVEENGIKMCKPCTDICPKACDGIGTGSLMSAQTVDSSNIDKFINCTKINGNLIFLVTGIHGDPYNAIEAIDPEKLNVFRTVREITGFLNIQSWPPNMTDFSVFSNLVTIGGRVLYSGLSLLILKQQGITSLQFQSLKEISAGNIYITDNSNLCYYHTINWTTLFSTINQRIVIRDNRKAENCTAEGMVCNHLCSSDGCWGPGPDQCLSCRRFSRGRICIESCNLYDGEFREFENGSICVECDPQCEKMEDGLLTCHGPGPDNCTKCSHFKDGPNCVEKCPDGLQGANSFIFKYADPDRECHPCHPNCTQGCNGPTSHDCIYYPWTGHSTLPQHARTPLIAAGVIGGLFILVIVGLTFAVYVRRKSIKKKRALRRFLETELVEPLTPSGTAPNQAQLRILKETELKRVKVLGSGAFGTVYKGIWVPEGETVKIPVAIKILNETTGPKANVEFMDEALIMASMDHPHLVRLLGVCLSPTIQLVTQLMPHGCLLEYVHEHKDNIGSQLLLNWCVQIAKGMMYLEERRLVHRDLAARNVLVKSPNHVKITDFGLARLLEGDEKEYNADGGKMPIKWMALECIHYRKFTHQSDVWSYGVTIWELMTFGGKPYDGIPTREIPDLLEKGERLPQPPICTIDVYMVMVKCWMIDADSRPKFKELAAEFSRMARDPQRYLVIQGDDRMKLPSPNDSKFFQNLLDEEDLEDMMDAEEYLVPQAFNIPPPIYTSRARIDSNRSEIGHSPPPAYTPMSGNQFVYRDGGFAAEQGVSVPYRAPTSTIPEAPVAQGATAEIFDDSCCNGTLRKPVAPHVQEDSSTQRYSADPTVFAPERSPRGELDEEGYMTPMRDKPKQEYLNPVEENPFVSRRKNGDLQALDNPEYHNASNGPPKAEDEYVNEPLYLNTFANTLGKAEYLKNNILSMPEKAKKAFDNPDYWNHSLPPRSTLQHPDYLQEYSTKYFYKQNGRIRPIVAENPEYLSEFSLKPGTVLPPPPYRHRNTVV

[19] = target: Receptor tyrosine-protein kinase erbB-4 (Homo sapiens) (UniProt Q15303); details: at 1 µM
[20] = target: Tyrosine-protein kinase Fer (Homo sapiens) (UniProt P16591); details: at 0.1 µM;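 further: reported figures are averaged percent inhibition of FER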

Chain of Epidermal growth factor receptor (Homo sapiens), P00533 [L858R,T790M] (P00533 whole entry T790M/L858R, looked up): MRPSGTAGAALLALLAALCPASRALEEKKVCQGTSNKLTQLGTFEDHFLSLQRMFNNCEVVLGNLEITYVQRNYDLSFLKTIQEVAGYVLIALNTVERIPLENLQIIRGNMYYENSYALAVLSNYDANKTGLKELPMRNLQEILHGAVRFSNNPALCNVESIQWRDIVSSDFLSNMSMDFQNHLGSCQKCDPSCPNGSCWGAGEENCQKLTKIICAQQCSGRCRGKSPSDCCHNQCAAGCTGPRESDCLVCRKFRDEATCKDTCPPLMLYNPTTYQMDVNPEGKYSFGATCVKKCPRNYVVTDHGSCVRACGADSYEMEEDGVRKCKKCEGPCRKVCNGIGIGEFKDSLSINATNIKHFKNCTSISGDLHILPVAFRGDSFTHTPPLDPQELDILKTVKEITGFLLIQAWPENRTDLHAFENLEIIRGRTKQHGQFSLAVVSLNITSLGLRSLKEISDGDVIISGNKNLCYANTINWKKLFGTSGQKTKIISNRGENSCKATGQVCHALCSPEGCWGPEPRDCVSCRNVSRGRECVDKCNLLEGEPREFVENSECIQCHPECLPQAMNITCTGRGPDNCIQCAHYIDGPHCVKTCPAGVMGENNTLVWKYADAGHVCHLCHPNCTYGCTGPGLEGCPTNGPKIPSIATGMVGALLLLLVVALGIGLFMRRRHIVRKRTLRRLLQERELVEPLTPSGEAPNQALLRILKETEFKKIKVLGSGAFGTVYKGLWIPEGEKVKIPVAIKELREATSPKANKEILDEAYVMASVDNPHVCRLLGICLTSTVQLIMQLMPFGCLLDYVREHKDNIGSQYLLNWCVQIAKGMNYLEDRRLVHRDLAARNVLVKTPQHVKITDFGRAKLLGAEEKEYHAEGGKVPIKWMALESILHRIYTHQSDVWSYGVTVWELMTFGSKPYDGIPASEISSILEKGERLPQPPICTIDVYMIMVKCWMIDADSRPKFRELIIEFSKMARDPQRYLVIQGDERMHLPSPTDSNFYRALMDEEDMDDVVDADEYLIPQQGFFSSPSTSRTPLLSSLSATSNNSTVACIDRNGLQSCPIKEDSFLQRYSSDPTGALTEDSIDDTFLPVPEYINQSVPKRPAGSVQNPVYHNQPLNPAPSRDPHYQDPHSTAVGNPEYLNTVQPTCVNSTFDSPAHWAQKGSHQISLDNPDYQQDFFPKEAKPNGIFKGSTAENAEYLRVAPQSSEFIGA
Chain of Epidermal growth factor receptor (Homo sapiens), P00533 [T790M] (P00533 whole entry T790M): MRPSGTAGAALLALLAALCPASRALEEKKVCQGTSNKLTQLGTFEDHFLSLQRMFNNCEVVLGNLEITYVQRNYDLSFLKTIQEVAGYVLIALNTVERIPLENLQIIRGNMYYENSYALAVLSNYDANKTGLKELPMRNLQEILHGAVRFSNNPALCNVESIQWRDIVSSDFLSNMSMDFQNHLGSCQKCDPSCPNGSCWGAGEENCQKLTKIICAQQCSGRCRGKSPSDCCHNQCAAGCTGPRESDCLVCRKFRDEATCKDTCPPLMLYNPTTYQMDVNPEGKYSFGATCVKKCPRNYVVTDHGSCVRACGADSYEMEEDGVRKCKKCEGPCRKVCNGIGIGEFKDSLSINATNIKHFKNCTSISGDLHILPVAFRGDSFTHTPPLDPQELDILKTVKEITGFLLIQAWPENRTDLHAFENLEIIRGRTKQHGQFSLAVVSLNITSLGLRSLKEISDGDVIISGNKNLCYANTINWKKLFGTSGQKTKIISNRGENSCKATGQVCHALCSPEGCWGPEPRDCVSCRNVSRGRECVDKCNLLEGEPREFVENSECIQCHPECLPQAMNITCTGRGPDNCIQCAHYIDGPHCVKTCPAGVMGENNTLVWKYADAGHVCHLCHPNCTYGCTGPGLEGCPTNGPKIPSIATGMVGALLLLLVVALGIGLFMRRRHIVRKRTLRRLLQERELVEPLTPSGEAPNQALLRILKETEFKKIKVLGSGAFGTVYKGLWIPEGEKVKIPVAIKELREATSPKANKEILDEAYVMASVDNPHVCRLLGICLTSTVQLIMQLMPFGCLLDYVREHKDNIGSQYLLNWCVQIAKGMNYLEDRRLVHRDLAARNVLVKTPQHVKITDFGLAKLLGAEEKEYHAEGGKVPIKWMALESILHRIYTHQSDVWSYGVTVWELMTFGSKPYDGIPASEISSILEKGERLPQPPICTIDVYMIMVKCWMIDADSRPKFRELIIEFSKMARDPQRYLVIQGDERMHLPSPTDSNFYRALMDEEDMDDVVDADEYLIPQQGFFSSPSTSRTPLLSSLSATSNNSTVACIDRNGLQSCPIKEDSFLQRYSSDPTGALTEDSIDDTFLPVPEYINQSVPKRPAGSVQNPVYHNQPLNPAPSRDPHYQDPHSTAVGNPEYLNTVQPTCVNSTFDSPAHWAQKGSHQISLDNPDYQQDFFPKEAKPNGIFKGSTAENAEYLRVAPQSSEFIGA

Row | Compound | inhibition [1] | inhibition [2] | inhibition [3] | inhibition [4] | inhibition [5] | inhibition [6] | inhibition [7] | inhibition [8] | inhibition [9] | inhibition [10] | inhibition [11] | inhibition [12] | inhibition [13] | inhibition [14] | inhibition [15] | inhibition [16] | inhibition [17] | inhibition [18] | inhibition [19] | inhibition [20]
1 | CCn1c(-c2nonc2N)nc2c(C#CCN)ncc(OCCCN)c21 | 5.94% | 3.07% | 5.28% | 5.32% | 1.78% | -2.35% | -1% | -3.41% | 3.82% | -6% | -5.25% | -7.45% | 1.18% | -2.64% | -2.62% | -3.17% | 3.87% | -7.51% | 2.14% | 5.14%
2 | COc1cc(C=NNc2ncnc3c2cnn3Cc2ccccc2)ccc1O | -3.25% | -1.62% | -0.48% | 15.6% | 32.4% | -4.93% | 3.27% | 6.93% | 21.7% | -3.14% | 9.74% | -7.53% | -0.1% | 4.81% | 7.15% | -6.92% | -3.2% |  |  | 3.46%
3 | Fc1ccc(-c2ncn(C3CCNCC3)c2-c2ccnc(Oc3ccccc3)n2)cc1 | 2.3% | -1.55% | 0.47% | -5.61% | -5.64% | -1.44% | -1.53% | 4.92% | 5.9% | 5.55% | 5.52% | -0.53% | -0.5% | -4.2% | 1.66% | 9.4% | 10.7% | 10.8% | 15.3% | 1.63%
4 | Nc1nonc1-c1nc2cnccc2n1C1CCCCC1 | -2.94% | -0.65% | -0.53% | -4.45% | -4.85% | -7.25% | -1.98% | -4.61% | -3.51% | -7.08% | -8.8% | -1.43% | -4.08% | -3.41% | -1.63% | -3.46% | -1.33% | -5.14% | -5.19% | -1.75%
5 | NS(=O)(=O)c1ccc(-c2ccc3c(NC(=O)C4CC4)n[nH]c3c2)cc1 | -0.38% | -1.39% | 1.78% | 3% | 1.18% | 2.34% | 2.31% | 4.83% | 1.43% | 7.57% | 8.86% | 4.28% | 4.38% | 1.05% | 3.22% | -0.2% | 0.41% | 8.86% | 7.66% | -0.63%
6 | COc1cccc(-n2ncc3c(N/N=C/c4ccncc4)ncnc32)c1 | 5.66% | 3.61% | 8.8% | 3.25% | 15.8% | 5.89% | 6.97% | 11.1% | 35.5% | 8.96% | 30.4% | 4.72% | 3.82% | 3.92% | 13.7% | 0.91% | 5.53% | 9.63% | 20.9% | 4.97%
7 | NC(=O)c1sc(-n2cnc3cc(C(F)(F)F)ccc32)cc1OCc1ccccc1Br | 0.23% | -0.11% | -0.24% | 2.18% | 0.32% | 3.31% | 1.36% | 4.57% | 8.16% | -4.03% | 4.29% | 1.68% | 3.79% | 0.19% | 1.65% | 3.19% | 4.72% | 5.4% | 14.4% | 2.82%
